Experimental findings from PubChem BioAssay (NCI) are described below.

Holding throughout (assay): NCI-60 one-dose screen, 48 h (100 = growth as untreated, 0 = no growth, -100 = all killed)
Common to all, as to conditions: 10 µM unless noted

Experiment [1] concerns HCT-15 colon.
Experiment [2] concerns HT29 colon.
Experiment [3] relates to SNB-75 CNS.
In experiment [4] the test system is SNB-19 CNS.
Experiment [5] relates to U251 CNS.
Experiment [6] has as its system PC-3 prostate.
Experiment [7] relates to SK-MEL-5 melanoma.
The test system of experiment [8] is UACC-62 melanoma.
Experiment [9] deals with LOX IMVI melanoma.
Experiment [10] has as its system SK-MEL-28 melanoma.

SMILES strings stand for the structures. About 83,000 compounds went through this panel and 20% of them were active in at least one assay; those are over-represented in the sample as a whole.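 Single-concentration screen, 48 h exposure, 96-well plates. Endpoint: percent growth. Below 10 = active.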 Unmarked numbers belong to inactive results. Active and inactive are the calls of the source.

As for `O=C(Nc1ncc(Cc2ccc(Cl)cc2)s1)C1=NCCCCN1`, the growth in experiment [1] was 98.9%; in experiment [2], 102%; in [3] it was 102%; in experiment [4], 106%; in experiment [5], 106%; in experiment [6], 101%. For the same compound, the growth in [7] is 99.8%; in [8], 97.7%; in experiment [9], 98.7%; in experiment [10], 108%.
In the case of `Cc1ccc(C(F)(F)F)cc1N1CCN(C(=O)[C@H]2C[C@H]2c2ccc(C(F)(F)F)nc2)CC1`, the growth in experiment [1] was 93.2%; in experiment [2], 79.8%; in experiment [3], 92.2%; in [4], 90.5%; in experiment [5], 94.2%; in [6], 77.7%. Besides, the growth in experiment [7] was 81.6%; in [8], 74.8%; in [9] it was 96.2%; in experiment [10], 100%.
As to `CCOC(=O)c1cc(C(=O)c2cc(OC)cc(OC)c2)n2ncccc12`, the growth in experiment [1] was 21.5%; in [2] it was 7.23% (active); in experiment [3], 23.5%; in experiment [4], 47.1%; in [5] it was 24.7%; in experiment [6], 36.2%. The growth in experiment [7] was 26%; in [8], 26.2%; in experiment [9] it was 39.7%; in [10], 71.2%.
With `Cc1ccc(C23CCC(=O)N2CCc2cncn23)cc1` (stereo not given), the growth in experiment [1] was 98.9%; in experiment [2] it was 98.3%; in experiment [3] it was 111%; in [4], 97.7%; in [5], 97.2%; in [6], 95%. In addition, the growth in experiment [7] is 98.8%; in [8], 95.8%; in experiment [9] it was 105%; in experiment [10] it was 106%.
For the compound `CCOC(=O)/C(=C\c1ccccc1Cl)P(=O)(OCC)OCC`, the growth in experiment [1] was 34.4%; in experiment [2] it was 34.7%; in experiment [3] it was 51%; in experiment [4] it was 84.8%; in experiment [5], 66.3%; in [6], 45.8%. Further, the growth was 79.5% in experiment [7], 56.7% in experiment [8], 0.286% (active) in [9] and 65.2% in experiment [10].
As for `CCOC(=O)c1cnc2sc(-c3ccc(OC)cc3)nc2c1Cl`, the growth is 92.9% in experiment [1]; 116% in experiment [2]; 94.7% in experiment [3]; 104% in experiment [4]; 103% in experiment [5]; 104% in experiment [6]. Moreover, the growth in experiment [7] was 84.2%; in [8], 88.7%; in [9] it was 86.8%; in experiment [10] it was 99%.
Turning to `CC1=NN(c2cccc(Cl)c2)C(=O)/C1=C\C=C\c1ccccc1`, the growth was 5% (active) in experiment [1]; -29.5% (active) in experiment [2]; 50.9% in experiment [3]; 37.5% in experiment [4]; -57.4% (active) in experiment [5]; 45.5% in experiment [6]. In addition, the growth was 5.05% (active) in [7], 28.2% in [8], -87.9% (active) in [9] and -69.7% (active) in [10].
With `COc1cc2nc3cc([N+](=O)[O-])ccc3c(NCCCNCCO)c2cc1OC`, the growth in experiment [1] is 41.2%; in experiment [2], 1.17% (active); in experiment [3], -74.2% (active); in experiment [4] it was -19% (active); in [5], -45.5% (active); in experiment [6], -66.8% (active). For the same compound, the growth in experiment [7] is -93.9% (active); in experiment [8], -65.2% (active); in experiment [9], -63.7% (active); in experiment [10] it was -53.1% (active).
For the compound `Nc1cc(-c2ccc(Cl)cc2)nn1-c1nc(-c2ccc(Br)cc2)cs1`, the growth in experiment [1] is 98.3%; in experiment [2] it was 92%; in [3], 89.4%; in [4] it was 91.4%; in experiment [5], 95.2%; in experiment [6] it was 91.5%. The growth was 100% in experiment [7], 91.1% in experiment [8], 102% in experiment [9] and 95.3% in experiment [10].
`C=C1C(=O)O[C@H]2[C@H]1CC/C(COC(=O)NCc1ccc(Cn3c(=O)sn(CCCC)c3=O)cc1)=C\CC[C@@]1(C)O[C@@H]21`: the growth was 24.4% in experiment [1]; 0.335% (active) in [2]; 82.7% in [3]; 100% in experiment [4]; 60.4% in experiment [5]; 59.9% in experiment [6]. Besides, the growth in [7] is 96.3%; in experiment [8], 53.3%; in experiment [9], 26.8%; in experiment [10], 55.5%.
Take `Cc1nc2cccc(NCc3ccc(C(=O)NO)cc3)c2c(=O)n1-c1ccccc1`: the growth in experiment [1] is 31.3%; in experiment [2], 26.4%; in experiment [3] it was 42.6%; in [4] it was 40.8%; in experiment [5], -16.7% (active); in experiment [6], 27%. The growth in experiment [7] was 8.27% (active); in experiment [8], -17.7% (active); in experiment [9], 26.6%; in [10], 35.7%.
With `N=C(N)c1ccc(-c2ccc(-c3ccccc3)s2)nc1`, the growth in experiment [1] was 44.9%; in experiment [2], 26.7%; in experiment [3] it was 88.4%; in [4], 87.5%; in experiment [5], 41.1%; in experiment [6], 80.5%. Further, the growth in experiment [7] was 87.5%; in experiment [8], 91.6%; in experiment [9], 51.3%; in experiment [10] it was 109%.
On to `COc1ccc(N2C(=O)/C(=C/C(Cl)=C/c3ccc([N+](=O)[O-])cc3)SC2=S)cc1`, for which the growth in experiment [1] was -24.1% (active); in experiment [2] it was -20.9% (active); in experiment [3], -33.8% (active); in [4] it was 2.68% (active); in experiment [5] it was -83.1% (active); in experiment [6], 2.17% (active). The growth in experiment [7] was 29.3%; in [8] it was -25.2% (active); in [9] it was -86.2% (active); in experiment [10], 13.7%.
For the compound `CCN=c1sc2c(n1NC(=O)c1cc3ccc1CCc1ccc(cc1)CC3)C(=O)c1ccccc1C2=O`, the growth was -68.1% (active) in experiment [1]; 49% in experiment [2]; -98.2% (active) in experiment [3]; -74.3% (active) in [4]; -81.5% (active) in experiment [5]; -2.79% (active) in [6]. In addition, the growth was -96.9% (active) in [7], -54% (active) in [8], -83.9% (active) in experiment [9] and -81.2% (active) in experiment [10].
Take `N#CC1=C(N)Oc2c(ccc3ccccc23)C1c1cc2ccccc2n2nnnc12` (stereo not given): the growth in experiment [1] is 11.8%; in experiment [2] it was 8.73% (active); in [3], 8.82% (active); in experiment [4] it was 26.2%; in experiment [5], 18.7%; in experiment [6] it was 10.1%. The growth was 7.97% (active) in [7], 25.4% in [8], 24.5% in [9] and 39.3% in [10].
As to `Clc1nc(N2CCC[N+]3(CC2)CC[N+]2(CCCNCC2)CC3)nc(N2CCC[N+]3(CC2)CC[N+]2(CCCNCC2)CC3)n1` (stereo not given), the growth is 83.2% in experiment [1]; 54.9% in experiment [2]; 123% in experiment [3]; 112% in experiment [4]; 91.7% in [5]; 101% in experiment [6]. Moreover, the growth in [7] is 102%; in [8], 96.8%; in experiment [9] it was 98%; in experiment [10], 92.2%.
As to `O=C1NCCS(=O)(=O)/C1=C\C=C\c1cccc(C(F)(F)F)c1`, the growth was 10.2% in experiment [1]; 16.8% in experiment [2]; 71.2% in [3]; 49.6% in experiment [4]; 36% in experiment [5]; 37.5% in [6]. Besides, the growth in [7] is 34.5%; in experiment [8], -15% (active); in experiment [9], -73.6% (active); in experiment [10], 28.7%.
Take `Cc1c(C)c2c(c(C)c1OC(=O)CCC(=O)[O-])CCC(C)(CCCCCCCCCCC[P+](c1ccccc1)(c1ccccc1)c1ccccc1)O2` (stereo not given): the growth in experiment [1] was 2.7% (active); in experiment [2], 6.17% (active); in experiment [3] it was -31.5% (active); in [4] it was -42.4% (active); in [5], -70.1% (active); in experiment [6] it was -31.9% (active). In addition, the growth in experiment [7] is -98.3% (active); in [8], -54.1% (active); in experiment [9] it was -91.4% (active); in experiment [10], -77.3% (active).
Consider `COC(=O)c1sc(-c2ccc(C)cc2)cc1O`, for which the growth in experiment [1] was 101%; in [2], 108%; in [3], 105%; in experiment [4], 101%; in experiment [5], 96.5%; in experiment [6], 102%. The growth was 103% in experiment [7], 97.1% in experiment [8], 101% in experiment [9] and 113% in experiment [10].
For `C#CCOc1cccc(Nc2c(Cl)c(CCl)nc3ccc(Oc4ccccc4)cc23)c1`, the growth in experiment [1] is 12.3%; in experiment [2], 7.96% (active); in experiment [3], 75.5%; in [4] it was 62.5%; in experiment [5], 24.9%; in experiment [6] it was 78%. For the same compound, the growth in [7] was 30.4%; in experiment [8] it was 39.9%; in experiment [9], -34.1% (active); in experiment [10] it was 65.4%.
Regarding `Nc1ccc(Cl)c2c(=O)c3ccccc3[nH]c12`, the growth in experiment [1] is 83.1%; in experiment [2], 100%; in experiment [3] it was 84.2%; in experiment [4], 88.5%; in [5], 92.2%; in [6], 76.6%. The growth was 53.1% in [7], 93.6% in experiment [8], 71.4% in experiment [9] and 113% in [10].
For `[2H]C([2H])([2H])Oc1ccc(/C=C/C(=O)/C=C(O)/C=C/c2ccc(OC([2H])([2H])[2H])c(OC([2H])([2H])[2H])c2)cc1OC([2H])([2H])[2H]`, the growth in experiment [1] was 14.3%; in experiment [2], 10.7%; in experiment [3], 45.7%; in [4], 39.2%; in experiment [5], 19.5%; in experiment [6] it was 32.6%. The growth was 11.6% in experiment [7], 52% in experiment [8], 14.5% in [9] and 87.4% in [10].
As for `CC(C)(C)c1ccc(C(=O)Nc2sc3c(c2C#N)CCC(=O)C3)cc1`, the growth was -18.5% (active) in [1]; 5% (active) in experiment [2]; -6.69% (active) in experiment [3]; 14.1% in experiment [4]; 16.4% in experiment [5]; 8.36% (active) in experiment [6]. Further, the growth in experiment [7] is -69.8% (active); in [8], 9.35% (active); in experiment [9], 10.5%; in [10], 28.8%.
On to `CSc1nc(N)c2c(n1)NC(c1ccccc1)C1CCc3ccccc3C1=N2` (stereo not given), for which the growth is 46.8% in experiment [1]; 42.7% in experiment [2]; 84% in experiment [3]; 79% in [4]; 68.2% in experiment [5]; 11.9% in experiment [6]. Moreover, the growth was 51% in experiment [7], 42.6% in experiment [8], 43.3% in experiment [9] and 81.5% in [10].
For the compound `O=C(Nc1cccc2c1C(=O)c1cccc(NC(=O)c3ccc(C(=O)Nc4cccc5c4C(=O)c4cccc(NC(=O)c6ccccc6)c4C5=O)cc3)c1C2=O)c1ccccc1`, the growth in experiment [1] is 105%; in [2] it was 112%; in experiment [3], 89.7%; in experiment [4], 105%; in [5] it was 101%; in experiment [6] it was 87.7%. Also, the growth was 105% in experiment [7], 89% in experiment [8], 102% in experiment [9] and 103% in experiment [10].
